Where “and” joins values, the source holds several entries; their conditions need not be identical. Equal values may be shown once. In all, about 130,000 compounds went through this assay and about 350 (0.27%) were called active. The full list was thinned out, with actives kept by preference. Values without a mark were called inactive. No stated cut-off is given here; in the data, active means z-score below about -2 (passing the limit was not always enough); inactive means the rest.

The nature of the assay: PubChem AID 504770. Conditions: E. coli YBA685 rctB-dependent plasmid, OD600 growth, 3 h; stronger effect = lower value.
Regarding `O=C(COC(=O)/C=C/c1cn(-c2ccccc2)nc1-c1ccccc1)NC1CC1`, the z-score is -2.45.

For `O=C(NCCN1CCOCC1)C1CCN(C(=O)c2cc3sccc3n2Cc2ccc(F)cc2)CC1`, the z-score was -0.45.

As to `O=C(Cn1nnc(-c2ccccc2)n1)NC(=O)NCc1ccccc1`, the z-score is -0.5.

For the molecule `COc1ccc(/C=N/NC(=O)c2ccccc2)cc1OC`, the z-score is 0.85.

`Cc1ccccc1NC(=O)NC(=O)CC#N`: the z-score is 0.45.

In the case of `Cc1cc(C)c(C)c(OCC(=O)N(Cc2nc(-c3ccccc3)no2)C2CCCCC2)c1`, the z-score was -0.5.

Consider `CCCc1nc2c3ccccc3ncn2n1`, for which the z-score was -5.5 (active).

On to `CC(OC(=O)C1CCN(C(=O)c2ccc(Cl)cc2)CC1)C(=O)NC1CC1` (stereo not given), for which the z-score was 1.3.

Regarding `Cc1cccc(C(=O)Nc2nnc(/N=C/c3ccc(Br)s3)s2)c1`, the z-score is -0.85.

Take `O=C(CCc1ccccc1)Nc1nnc(SCC(=O)N2CCCCCC2)s1`: the z-score was -0.2.

Consider `CC1CC(C)CN(c2ncnc3scc(-c4ccccc4)c23)C1` (stereo not given), for which the z-score is -0.7.

For `Cc1ccc(NC(=O)Cn2cc3c(n2)CCC(C)C3)c(Cl)c1` (stereo not given), the z-score was -0.6.

For the molecule `O=C1Nc2ccccc2C1=Nc1cccc(C(F)(F)F)c1`, the z-score was -1.05.

`C/C=C/C(=O)Nc1ccc(N2CCN(c3ccc(C(F)(F)F)cn3)CC2)nc1`: the z-score was 0.05.

For the molecule `N#Cc1c(SCC(=O)C23CC4CC(CC(C4)C2)C3)sc2c(=O)[nH]c(=O)[nH]c12`, the z-score was -0.7.

As for `COc1ccc2oc(=O)c(C(=O)NC(C)(C)C)cc2c1`, the z-score is -0.45.

Turning to `CN1CCN(c2nc(C34CC5CC(CC(C5)C3)C4)cs2)CC1`, the z-score was 0.45.

As to `Cn1nc(SCC(=O)N2c3ccccc3CCc3ccccc32)sc1=S`, the z-score was -0.4.

Take `COC(=O)c1sc(=S)n(-c2ccc(C)cc2)c1N`: the z-score was 0.95.

`O=C1CCC(C2CCC(=O)CC2)CC1`: the z-score is -0.55.

`N#Cc1c(C(F)(F)F)cc(=O)[nH]c1S`: the z-score is -0.6.

For `CCOC(=O)c1c(NC(=O)c2cc3ccccc3o2)sc2c1CC(C)(C)OC2`, the z-score is 1.4.

For `O=C(Nc1ccccc1)C1CCN(C(=O)c2cccs2)CC1`, the z-score was 0.15.

Turning to `CC(C)c1c(O)c2ccccc2[nH]c1=O`, the z-score is -0.4.

Regarding `CCCCn1c2ccccc2c2n[nH]c(=S)nc21`, the z-score is -0.4 and 1.45.

Regarding `CN1/C(=C\C(=O)COC(=O)C(C)(C)C)C(C)(C)c2ccccc21`, the z-score was -0.4.

In the case of `Cc1ccc(NC(=O)c2ccc3nc(N4CCOCC4)sc3c2)cc1`, the z-score was -1.3.

Regarding `O=C1CC2(CCN(C(=O)Cc3ccccc3)CC2)Oc2ccccc21`, the z-score was 2.85.

Turning to `COC(=O)N/N=C/c1c[n+]([O-])c2ccccc2[n+]1[O-]`, the z-score was -3.7 (active).

For `O=c1cc(O)nc2ccccn12`, the z-score is 1.45.

Turning to `O=C(CSC1=NC2(CCCC2)Nc2ccccc21)Nc1ccc2c(c1)OCCO2`, the z-score was 0.

In the case of `CNS(=O)(=O)c1ccc2[nH]c(=O)cc(C)c2c1`, the z-score was 0.45.

Consider `CN(C)[C@@H]1C(=O)C(C(N)=O)=C(O)[C@@]2(O)C(=O)C3=C(O)c4c(O)ccc(Cl)c4[C@@H](O)[C@H]3C[C@@H]12`, for which the z-score is -2.25 (active).

In the case of `CS(=O)(=O)Nc1ccccc1C(=O)OCC(=O)NC1CC1`, the z-score is -0.75.

As for `Cc1c(CCN)sc2nc(-c3ccc(Cl)cc3)nn12`, the z-score was 0.25.

In the case of `CSc1nc(=O)n(Cc2ccccn2)c2c1CCC2`, the z-score was -0.15.

Regarding `O=C(CCn1c(=O)oc2ccccc21)Sc1ccc(C(F)(F)F)cc1`, the z-score was 0.8.

Turning to `Cc1ccccc1NC(=O)CSC(=O)c1ccccc1`, the z-score is 0.6.

Consider `COc1ccc(NS(=O)(=O)N(C)C)cn1`, for which the z-score is 0.3.

For `O=C(CNC1CCCC1)Nc1ccc(N2CCCC2)cc1`, the z-score was -0.15.

As to `c1ccc(CNCc2ccc3c(c2)OCO3)cc1`, the z-score is -1.25.

For the molecule `O/N=C/c1cccc(Cl)c1`, the z-score is -0.05.

Turning to `CCOC(=O)c1ccc(-c2cc(=O)c3ccccc3o2)cc1`, the z-score was -0.3.

As to `O=C(Nc1ccc(Cl)c(Cl)c1)Nc1ccnn1C1CCCCC1`, the z-score is -1.3.

Regarding `CCC(=O)N1CCc2cc(Br)cc(S(=O)(=O)NCCN3CCN(c4ccccc4F)CC3)c21`, the z-score is -0.85.

In the case of `CCCOc1ccc(NC(=O)CC2SC(N)=NC2=O)cc1` (stereo not given), the z-score is -1.1.

Take `CCc1cccc(NC(=O)CC(=O)Nc2ccc3nc4n(c(=O)c3c2)CCCCC4)c1`: the z-score is 0.6.

With `C=CCNc1nc(OC)nc(OC)n1`, the z-score is 0.15.

As for `COc1ccc(C2CC(=O)C3=C(C2)NC(=O)CC3c2ccc3c(c2)OCO3)cc1` (stereo not given), the z-score was 0.05.

For the molecule `CCS(=O)(=O)c1ccc2c(c1)N1CCS(=O)(=O)N=C1O2`, the z-score is 0.9.

For the molecule `COc1ccccc1-c1nnc(C2CCN(S(=O)(=O)c3ccc(C)cc3)CC2)o1`, the z-score is 0.85.

For `CCOC(=O)/C(=C(/C)N1CCCC1)P(=S)(N1CCOCC1)N1CCOCC1`, the z-score was -1.8.

For `Cc1nc(S(=O)(=O)NCc2ccc(-c3cccs3)cc2)cn1C`, the z-score is -0.2.

With `CC(Sc1nc(N)nc(N)n1)C(=O)NC1(C#N)CCCCC1` (stereo not given), the z-score is -0.4.

As to `Cc1cc(/C=C2\C(=O)NC(=S)N(c3ccccc3F)C2=O)c(C)n1-c1ccc(Cl)c(C(=O)O)c1`, the z-score is -0.8.

With `Cc1c(C(=O)NC2CCCCC2)sc2nc(-c3ccc(F)cc3)cn12`, the z-score was 0.15.

As for `Cc1nnsc1C(=O)NC(=O)c1ccccc1O`, the z-score was 0.45.

`CN1CCC(OC(=O)c2ccc3c(c2)OCCO3)CC1`: the z-score is -0.5.

For `COc1ccc(-c2nc3cc(N=Cc4cccc(OC)c4O)ccc3o2)cc1`, the z-score was 0.1.

`Cc1cccc(NC2=NC3CS(=O)(=O)CC3S2)c1` (stereo not given): the z-score was -0.4.

As to `CCSc1nnc(SCC(=O)c2ccc3[nH]c(=O)[nH]c3c2)s1`, the z-score was 1.6.

For `CC1CC(C)CN(c2nc3ccccc3c(=O)n2-c2ccc(Cl)cc2)C1` (stereo not given), the z-score was -1.35.

Regarding `OCc1nc(-c2ccccc2)cs1`, the z-score was -0.45.

As to `CC(=O)Oc1ccc2c(=O)c(-c3ccccc3)coc2c1C`, the z-score was 0.9.

Take `CCCN1CCC(NC(=S)Nc2ccc3c(c2)OCO3)CC1`: the z-score is 1.7.

Values taken from PubChem BioAssay AID504770 (ICCB-Longwood Screening Facility, Harvard Medical School, 2011).
